# Test results: PubChem BioAssay (NCATS)
# Results filed as inconclusive are left out. Where a call stands in place of a potency, no number is given. The source made the active and inactive calls. The call rests on the fitted dose curve; in most records, active means well fitted inhibition curve with a large enough effect; inconclusive means small, poorly fitted or top-dose-only effect; inactive means flat fitted curve, though single readings scatter.
# Tested on: CP203
# Test: qHTS profiling for inhibitors of Plasmodium falciparum proliferation (AID 504749); further: nearly all actives have a fitted effect of over 60% in size
# Settings: P. falciparum in erythrocytes, SYBR Green DNA, 72 h; series mostly up to 28.7 µM
# Text: NIH National Institute of Allergy and Infectious Diseases [NIAID] NIH Chemical Genomics Center [NCGC] MLPCN Grant: None Assay Provider: Xinzhuan Su, NIAID NCGC Assay Overview: Plasmodium falciparum is a virulent malarial parasite that kills 1-2 million people worldwide each year. Transmitted by mosquitoes, the sporozoite form of the parasite enters the blood stream to infect hepatocytes, where they become merozoites that infect red blood cells (erythrocytes). Within erythrocytes, merozoites begin a […] cycle of growth and division, after which the parasite is released to infect new red blood cells. Gametocytes, which form within erythrocytes as well, circulate in the bloodstream and are ingested by the mosquito, thereby completing the life cycle. To profile malarial isolates for differential chemical responses and to identify inhibitors of malarial growth, an assay that measures P. falciparum growth and replication within erythrocytes was employed. This assay uses a DNA binding fluorescent dye (SYBR Green) to detect parasite DNA following cell lysis. Because mature erythrocytes lack DNA, only Plasmodium-derived DNA is detected.
# NCGC Assay Protocol Summary: The SYBR Green viability assay was adapted from a method described previously (Plouffe et al., 2008). For screening 3 ul culture medium was dispensed into 1536 well black clear bottom plates (Aurora Biotechnologies) using a Multidrop Combi (Thermo Fisher Scientific Inc.), 23 nL compounds in DMSO were added by a pin tool (Kalypsys), and 5 ul of erythrocytes infected with P. falciparum (0.3% parasitemia, 2.5% hematocrit final concentration) were added. The plates were incubated at 37 C in a humidified incubator in 5% CO2 for 72 h, and 2 ul lysis buffer (20 mM Tris HCl, 10 mM EDTA, 0.16% saponin, 1.6% triton X, 10X SYBR Green I supplied as 10,000X […] by Invitrogen) was added to each well. The plates were mixed for 25 sec with gentle shaking and incubated overnight at room temperature in the dark. The following morning, fluorescence intensity at 485(14) nm excitation and 535(25) nm emission wavelengths was measured on an EnVision (Perkin Elmer) plate reader. Plate reads were normalized relative to the control inhibitor (0.29 uM artemisinin) and vehicle (DMSO) wells present on each plate and then corrected by an algorithm using vehicle-only control plates at the beginning and end of the compound plate stack.
# Potency means the concentration at half of the fitted maximal effect.
row,SMILES,Potency
1,CN(C)CCc1c[nH]c2ccc(CS(=O)(=O)N3CCCC3)cc12,inactive
2,CCn1cc(C(=O)O)c(=O)c2cc(F)c(N3CCNCC3)cc21,inactive
3,Nc1[nH]c(=O)ncc1F,inactive
4,CC(C)(C#N)c1cc(Cn2cncn2)cc(C(C)(C)C#N)c1,inactive
5,CN1CCN(c2c(F)cc3c(=O)c(C(=O)O)cn4c3c2OCN4C)CC1,inactive
6,C[C@]12C=CC(=O)C=C1CC[C@@H]1[C@@H]2C(=O)C[C@@]2(C)[C@H]1CC[C@]2(O)C(=O)CO,inactive
7,CCc1cc(C(N)=S)ccn1,inactive
8,C#CCN[C@@H]1CCc2ccccc21,inactive
9,Cc1ccnc2c1NC(=O)c1cccnc1N2C1CC1,inactive
10,OC(Cn1cncn1)(Cn1cncn1)c1ccc(F)cc1F,inactive
11,CCOC(=O)c1ccc(C#Cc2ccc3c(c2)C(C)(C)CCS3)nc1,inactive
12,CNC1CCCN(c2c(F)cc3c(=O)c(C(=O)O)cn(C4CC4)c3c2OC)C1 (stereo not given),inactive
13,COc1ccc(-c2ccc3cc(C(=O)O)ccc3c2)cc1C12CC3CC(CC(C3)C1)C2,inactive
14,CN(Cc1cc(Br)cc(Br)c1N)C1CCCCC1,inactive
15,CC1=CC(=O)c2ccccc2C1=O,inactive
16,O=S(=O)(O)CCS,inactive
17,COc1cc(NCc2ccc3nc(N)nc(N)c3c2C)cc(OC)c1OC,4.78 µM (active)
18,COc1cnc(NS(=O)(=O)c2ccc(N)cc2)nc1,inactive
19,COc1ncnc(NS(=O)(=O)c2ccc(N)cc2)c1OC,inactive
20,CC[C@H](NC(C)C)[C@H](O)c1ccc(O)c2[nH]c(=O)ccc12,inactive

row,SMILES,Potency
1,CCC(C)(C)c1ccc(CC(C)CN2C[C@@H](C)O[C@@H](C)C2)cc1 (stereo not given in full),inactive
2,CC1=NN(c2ccccc2)C(=O)C1,inactive
3,COc1ccc2cc3[n+](cc2c1OC)CCc1cc2c(cc1-3)OCO2,1.07 µM (active)
4,S=P(N1CC1)(N1CC1)N1CC1,inactive
5,CC(C)(Sc1cc(C(C)(C)C)c(O)c(C(C)(C)C)c1)Sc1cc(C(C)(C)C)c(O)c(C(C)(C)C)c1,inactive
6,CC(C)NCC(O)c1ccc(NS(C)(=O)=O)cc1 (stereo not given),inactive
7,CCCN[C@H]1CCc2nc(N)sc2C1,inactive
8,Nc1ccc(S(=O)(=O)Nc2ccccn2)cc1,inactive
9,CC(N)C12CC3CC(CC(C3)C1)C2 (stereo not given),12 µM (active)
10,N[C@@H](Cc1ccc(O)c(O)c1)C(=O)O,inactive
11,Nc1nc(N)nc(-c2cc(Cl)ccc2Cl)n1,inactive
12,Cn1nnc2c(C(N)=O)ncn2c1=O,inactive
13,O=C(O)c1cc(=O)[nH]c(=O)[nH]1,inactive
14,CN(CCOc1ccc(CC2SC(=O)NC2=O)cc1)c1ccccn1 (stereo not given),inactive
15,O=P(O)(O)C(O)(Cc1cccnc1)P(=O)(O)O,inactive
16,Cc1ncc([N+](=O)[O-])n1CCO,inactive
17,N=C(N)c1ccc(OCCCCCOc2ccc(C(=N)N)cc2)cc1,0.953 µM (active)
18,COC(=O)Nc1nc2ccc(Sc3ccccc3)cc2[nH]1,inactive
19,CCCCOc1ccc(CC(=O)NO)cc1,3.61 µM (active)
20,Cc1noc(NS(=O)(=O)c2ccc(N)cc2)c1C,inactive
